Laboratory results taken from article PMC7862700, “An all-to-all approach to the identification of sequence-specific readers for epigenetic DNA modifications on cytosine”.

Legend:
Assay in all cases: DAPPL (digital affinity profiling via proximity ligation, sequencing); 10 mM Tris-HCl pH 7.5, 50 mM NaCl, 1 mM DTT, 4% glycerol, room temperature, 30 min; GST-TFs on glutathione beads, 16-mer random dsDNA library, 0.1% formaldehyde crosslink after washing; high values mean tight binding
[1] = target: T1, FLI1 (Homo sapiens, UniProt Q01543 1-452); conditions: protein: recombinant; tags: N-terminal GST; dsDNA, one strand shown
T1 sequence: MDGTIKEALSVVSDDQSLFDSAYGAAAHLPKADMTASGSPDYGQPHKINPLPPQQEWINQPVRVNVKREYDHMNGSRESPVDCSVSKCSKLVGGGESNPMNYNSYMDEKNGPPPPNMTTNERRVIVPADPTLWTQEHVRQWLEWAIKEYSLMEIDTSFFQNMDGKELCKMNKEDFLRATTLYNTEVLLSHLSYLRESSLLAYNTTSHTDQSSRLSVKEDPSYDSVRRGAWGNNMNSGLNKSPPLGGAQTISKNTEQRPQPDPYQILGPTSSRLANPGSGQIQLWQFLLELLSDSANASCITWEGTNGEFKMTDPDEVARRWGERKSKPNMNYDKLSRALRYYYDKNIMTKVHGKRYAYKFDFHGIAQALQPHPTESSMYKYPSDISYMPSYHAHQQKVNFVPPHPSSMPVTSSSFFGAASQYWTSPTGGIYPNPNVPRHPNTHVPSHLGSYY
Outline: (§1)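 GST fusions of human transcription factors were expressed in yeast and captured with glutathione beads. Once given DNA barcodes and pooled alongside a tag-only sample, they were incubated for 30 min at room temperature with 200 nmole of a random double-stranded 16-mer DNA library in Tris/NaCl/DTT/glycerol buffer, then washed, crosslinked (0.1% formaldehyde), proximity-ligated, PCR-amplified and sequenced on an Illumina NextSeq500. The binding signal of each hexamer is its read frequency for a factor divided by its frequency for the tag-only sample.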

[2] = target: T2, ELK1 (Homo sapiens, UniProt P19419 1-428); conditions: protein: recombinant; tags: N-terminal GST; dsDNA, one strand shown
T2 sequence: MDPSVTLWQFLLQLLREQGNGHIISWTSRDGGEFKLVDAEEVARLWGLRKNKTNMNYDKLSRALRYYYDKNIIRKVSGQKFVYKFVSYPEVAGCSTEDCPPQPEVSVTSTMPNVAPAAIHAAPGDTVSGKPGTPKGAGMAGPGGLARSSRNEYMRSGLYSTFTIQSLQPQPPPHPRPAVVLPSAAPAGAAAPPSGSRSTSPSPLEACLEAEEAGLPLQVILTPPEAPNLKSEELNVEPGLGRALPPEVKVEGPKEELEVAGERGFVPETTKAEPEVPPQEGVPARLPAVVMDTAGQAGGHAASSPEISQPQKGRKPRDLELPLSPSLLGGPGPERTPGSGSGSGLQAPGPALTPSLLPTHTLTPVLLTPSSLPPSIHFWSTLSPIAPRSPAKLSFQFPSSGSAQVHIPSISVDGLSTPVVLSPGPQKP
Outline: as §1

[3] = target: T3, GABPA (Homo sapiens, UniProt Q06546 1-454); conditions: protein: recombinant; tags: N-terminal GST; dsDNA, one strand shown
T3 sequence: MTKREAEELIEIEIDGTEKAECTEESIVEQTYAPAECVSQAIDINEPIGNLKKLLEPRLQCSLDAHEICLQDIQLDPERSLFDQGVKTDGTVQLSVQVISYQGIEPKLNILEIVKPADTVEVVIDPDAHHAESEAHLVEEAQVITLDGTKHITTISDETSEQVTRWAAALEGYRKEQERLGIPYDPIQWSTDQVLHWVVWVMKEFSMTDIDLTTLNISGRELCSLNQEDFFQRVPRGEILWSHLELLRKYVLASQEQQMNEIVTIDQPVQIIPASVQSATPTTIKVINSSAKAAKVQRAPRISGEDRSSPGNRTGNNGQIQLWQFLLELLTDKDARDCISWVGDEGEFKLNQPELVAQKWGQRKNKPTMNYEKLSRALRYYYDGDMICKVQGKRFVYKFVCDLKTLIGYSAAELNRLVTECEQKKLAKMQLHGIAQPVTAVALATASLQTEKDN
Outline: as §1

[4] = target: T4, ERG (Homo sapiens, UniProt P11308 1-479); conditions: protein: recombinant; tags: N-terminal GST; dsDNA, one strand shown
T4 sequence: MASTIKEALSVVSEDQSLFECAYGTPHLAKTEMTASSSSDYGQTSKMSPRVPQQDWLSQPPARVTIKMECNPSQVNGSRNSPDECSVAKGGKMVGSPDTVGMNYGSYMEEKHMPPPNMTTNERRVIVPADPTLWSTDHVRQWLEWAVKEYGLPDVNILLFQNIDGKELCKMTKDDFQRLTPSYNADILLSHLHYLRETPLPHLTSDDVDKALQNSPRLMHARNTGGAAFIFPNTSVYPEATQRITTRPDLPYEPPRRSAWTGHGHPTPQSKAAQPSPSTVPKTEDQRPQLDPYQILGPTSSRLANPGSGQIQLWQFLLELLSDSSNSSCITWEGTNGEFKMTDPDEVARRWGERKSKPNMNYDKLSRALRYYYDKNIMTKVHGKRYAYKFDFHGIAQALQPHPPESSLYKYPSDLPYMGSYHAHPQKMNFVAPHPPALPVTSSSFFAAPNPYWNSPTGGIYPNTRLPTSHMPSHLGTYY
Outline: as §1

[5] = target: ELF1 (Homo sapiens, UniProt P32519 1-619); conditions: protein: recombinant; tags: N-terminal GST; dsDNA, one strand shown
Outline: as §1

[6] = target: T5, EHF (Homo sapiens, UniProt Q9NZC4 1-300); conditions: protein: recombinant; tags: N-terminal GST; dsDNA, one strand shown
T5 sequence: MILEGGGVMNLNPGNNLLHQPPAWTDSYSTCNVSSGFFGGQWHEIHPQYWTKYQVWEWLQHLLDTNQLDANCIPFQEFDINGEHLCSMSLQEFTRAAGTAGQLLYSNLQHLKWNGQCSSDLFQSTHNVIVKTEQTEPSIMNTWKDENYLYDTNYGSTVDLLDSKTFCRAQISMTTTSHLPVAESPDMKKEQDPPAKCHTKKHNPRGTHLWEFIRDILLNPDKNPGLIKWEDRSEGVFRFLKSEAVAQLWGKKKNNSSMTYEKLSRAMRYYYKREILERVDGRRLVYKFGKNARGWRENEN
Outline: as §1

[7] = target: SPI1 (Homo sapiens, UniProt P17947 1-270); conditions: protein: recombinant; tags: N-terminal GST; dsDNA, one strand shown
Outline: as §1

[8] = target: SPIB (Homo sapiens, UniProt Q01892 1-262); conditions: protein: recombinant; tags: N-terminal GST; dsDNA, one strand shown
Outline: as §1

[9] = target: T6, ELK3 (Homo sapiens, UniProt P41970 1-407); conditions: protein: recombinant; tags: N-terminal GST; dsDNA, one strand shown
T6 sequence: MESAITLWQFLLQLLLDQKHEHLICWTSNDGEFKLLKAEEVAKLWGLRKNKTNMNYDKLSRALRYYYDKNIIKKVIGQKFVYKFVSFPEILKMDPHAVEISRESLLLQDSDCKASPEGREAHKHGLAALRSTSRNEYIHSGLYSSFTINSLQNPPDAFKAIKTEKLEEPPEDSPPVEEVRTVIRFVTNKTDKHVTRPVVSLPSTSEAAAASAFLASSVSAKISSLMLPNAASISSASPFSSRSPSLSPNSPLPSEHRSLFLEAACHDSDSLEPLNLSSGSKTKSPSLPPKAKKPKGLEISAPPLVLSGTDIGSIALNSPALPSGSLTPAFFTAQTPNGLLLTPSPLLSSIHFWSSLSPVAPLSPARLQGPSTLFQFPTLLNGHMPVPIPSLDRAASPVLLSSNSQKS
Outline: as §1

[10] = target: T7, FEV (Homo sapiens, UniProt Q99581 1-238); conditions: protein: recombinant; tags: N-terminal GST; dsDNA, one strand shown
T7 sequence: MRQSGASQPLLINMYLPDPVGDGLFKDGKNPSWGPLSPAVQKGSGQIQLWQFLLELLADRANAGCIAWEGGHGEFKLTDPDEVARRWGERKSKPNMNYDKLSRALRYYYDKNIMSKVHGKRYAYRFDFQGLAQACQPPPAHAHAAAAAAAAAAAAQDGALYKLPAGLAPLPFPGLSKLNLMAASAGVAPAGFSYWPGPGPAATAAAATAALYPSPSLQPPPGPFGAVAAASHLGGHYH
Outline: as §1

[11] = target: ETV5 (Homo sapiens, UniProt P41161 1-510); conditions: protein: recombinant; tags: N-terminal GST; dsDNA, one strand shown
Outline: as §1

[12] = target: HSF1 (Homo sapiens, UniProt Q00613 1-529); conditions: protein: recombinant; tags: N-terminal GST; chain copies: 3; dsDNA, one strand shown
Outline: as §1

[13] = target: T8, SPIC (Homo sapiens, UniProt Q8N5J4 1-248); conditions: protein: recombinant; tags: N-terminal GST; dsDNA, one strand shown
T8 sequence: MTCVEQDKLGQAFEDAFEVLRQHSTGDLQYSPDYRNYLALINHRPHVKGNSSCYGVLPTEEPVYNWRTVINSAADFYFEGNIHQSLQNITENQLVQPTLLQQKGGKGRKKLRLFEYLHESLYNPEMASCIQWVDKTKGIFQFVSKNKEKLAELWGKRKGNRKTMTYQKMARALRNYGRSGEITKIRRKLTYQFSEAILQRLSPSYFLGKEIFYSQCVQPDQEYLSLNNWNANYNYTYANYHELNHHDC
Outline: as §1

[14] = target: ELF4 (Homo sapiens, UniProt Q99607 1-663); conditions: protein: recombinant; tags: N-terminal GST; dsDNA, one strand shown
Outline: as §1

[15] = target: T9, ELK4 (Homo sapiens, UniProt P28324-2 1-405); conditions: protein: recombinant; tags: N-terminal GST; dsDNA, one strand shown
T9 sequence: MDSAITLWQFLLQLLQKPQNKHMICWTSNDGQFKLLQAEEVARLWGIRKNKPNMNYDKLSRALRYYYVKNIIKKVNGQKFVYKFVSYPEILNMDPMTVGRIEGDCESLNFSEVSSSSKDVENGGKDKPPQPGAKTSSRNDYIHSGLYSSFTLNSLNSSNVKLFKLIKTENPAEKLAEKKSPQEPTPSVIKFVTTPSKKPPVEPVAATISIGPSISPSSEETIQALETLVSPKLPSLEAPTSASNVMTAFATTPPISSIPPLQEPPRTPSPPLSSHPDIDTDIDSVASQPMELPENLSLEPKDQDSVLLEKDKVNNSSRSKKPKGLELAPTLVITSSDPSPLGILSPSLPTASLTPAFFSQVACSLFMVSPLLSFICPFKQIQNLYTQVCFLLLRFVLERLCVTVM
Outline: as §1

[16] = target: T10, ETV2 (Homo sapiens, UniProt O00321 1-342); conditions: protein: recombinant; tags: N-terminal GST; dsDNA, one strand shown
T10 sequence: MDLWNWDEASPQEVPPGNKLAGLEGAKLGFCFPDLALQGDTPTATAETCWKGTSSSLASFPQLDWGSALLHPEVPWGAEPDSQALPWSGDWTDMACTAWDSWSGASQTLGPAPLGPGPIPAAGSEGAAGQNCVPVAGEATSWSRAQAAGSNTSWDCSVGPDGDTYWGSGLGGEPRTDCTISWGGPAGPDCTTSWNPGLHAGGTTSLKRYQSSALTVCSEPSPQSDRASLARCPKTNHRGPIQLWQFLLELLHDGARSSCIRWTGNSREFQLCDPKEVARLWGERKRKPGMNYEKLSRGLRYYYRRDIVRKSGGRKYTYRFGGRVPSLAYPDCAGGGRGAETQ
Outline: as §1

[17] = target: T11, ELF3 (Homo sapiens, UniProt P78545 1-371); conditions: protein: recombinant; tags: N-terminal GST; dsDNA, one strand shown
T11 sequence: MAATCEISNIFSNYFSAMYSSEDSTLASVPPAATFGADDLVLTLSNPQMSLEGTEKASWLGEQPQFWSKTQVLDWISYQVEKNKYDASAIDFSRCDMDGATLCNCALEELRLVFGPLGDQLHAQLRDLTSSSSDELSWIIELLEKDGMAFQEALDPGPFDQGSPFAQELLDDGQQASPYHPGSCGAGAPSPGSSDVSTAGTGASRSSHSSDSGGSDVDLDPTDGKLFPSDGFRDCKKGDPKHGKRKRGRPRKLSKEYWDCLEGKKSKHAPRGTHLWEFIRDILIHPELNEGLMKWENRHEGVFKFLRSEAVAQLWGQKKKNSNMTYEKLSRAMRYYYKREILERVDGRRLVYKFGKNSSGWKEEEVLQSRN
Outline: as §1

[18] = target: CRX (Homo sapiens, UniProt O43186 1-299); conditions: protein: recombinant; tags: N-terminal GST; dsDNA, one strand shown
Outline: as §1

[19] = target: ETV1 (Homo sapiens, UniProt P50549 1-477); conditions: protein: recombinant; tags: N-terminal GST; dsDNA, one strand shown
Outline: as §1

Chain of ETV5 (P41161 whole entry): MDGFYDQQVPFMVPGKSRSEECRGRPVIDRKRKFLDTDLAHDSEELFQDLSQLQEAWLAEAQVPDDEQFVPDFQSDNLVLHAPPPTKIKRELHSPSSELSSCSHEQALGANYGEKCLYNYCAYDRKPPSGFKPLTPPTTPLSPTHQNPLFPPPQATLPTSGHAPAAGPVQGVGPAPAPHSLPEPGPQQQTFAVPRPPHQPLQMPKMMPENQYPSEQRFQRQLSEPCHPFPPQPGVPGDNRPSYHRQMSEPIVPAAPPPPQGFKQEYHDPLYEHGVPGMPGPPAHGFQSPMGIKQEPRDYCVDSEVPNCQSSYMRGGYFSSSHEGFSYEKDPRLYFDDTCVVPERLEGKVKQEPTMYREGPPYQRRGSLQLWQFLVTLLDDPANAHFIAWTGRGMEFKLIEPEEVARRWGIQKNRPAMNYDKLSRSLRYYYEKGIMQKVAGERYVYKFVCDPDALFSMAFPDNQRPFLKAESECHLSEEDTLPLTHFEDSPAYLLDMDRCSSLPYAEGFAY
Chain of HSF1 (Q00613 whole entry): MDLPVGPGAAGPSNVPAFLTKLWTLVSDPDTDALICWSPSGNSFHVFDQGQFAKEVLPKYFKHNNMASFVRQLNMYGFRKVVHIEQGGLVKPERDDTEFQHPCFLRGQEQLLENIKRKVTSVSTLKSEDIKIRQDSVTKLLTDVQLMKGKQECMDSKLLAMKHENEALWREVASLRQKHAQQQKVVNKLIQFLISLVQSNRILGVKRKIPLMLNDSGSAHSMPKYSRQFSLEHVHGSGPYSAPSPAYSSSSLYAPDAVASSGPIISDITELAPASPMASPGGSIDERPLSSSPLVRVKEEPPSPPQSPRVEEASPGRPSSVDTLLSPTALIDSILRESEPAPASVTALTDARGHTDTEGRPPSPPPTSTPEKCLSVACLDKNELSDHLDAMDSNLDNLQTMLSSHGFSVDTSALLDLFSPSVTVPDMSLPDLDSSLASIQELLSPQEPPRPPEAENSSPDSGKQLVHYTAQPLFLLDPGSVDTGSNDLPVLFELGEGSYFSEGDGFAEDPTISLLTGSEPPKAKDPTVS
Chain of ELF4 (Q99607 whole entry): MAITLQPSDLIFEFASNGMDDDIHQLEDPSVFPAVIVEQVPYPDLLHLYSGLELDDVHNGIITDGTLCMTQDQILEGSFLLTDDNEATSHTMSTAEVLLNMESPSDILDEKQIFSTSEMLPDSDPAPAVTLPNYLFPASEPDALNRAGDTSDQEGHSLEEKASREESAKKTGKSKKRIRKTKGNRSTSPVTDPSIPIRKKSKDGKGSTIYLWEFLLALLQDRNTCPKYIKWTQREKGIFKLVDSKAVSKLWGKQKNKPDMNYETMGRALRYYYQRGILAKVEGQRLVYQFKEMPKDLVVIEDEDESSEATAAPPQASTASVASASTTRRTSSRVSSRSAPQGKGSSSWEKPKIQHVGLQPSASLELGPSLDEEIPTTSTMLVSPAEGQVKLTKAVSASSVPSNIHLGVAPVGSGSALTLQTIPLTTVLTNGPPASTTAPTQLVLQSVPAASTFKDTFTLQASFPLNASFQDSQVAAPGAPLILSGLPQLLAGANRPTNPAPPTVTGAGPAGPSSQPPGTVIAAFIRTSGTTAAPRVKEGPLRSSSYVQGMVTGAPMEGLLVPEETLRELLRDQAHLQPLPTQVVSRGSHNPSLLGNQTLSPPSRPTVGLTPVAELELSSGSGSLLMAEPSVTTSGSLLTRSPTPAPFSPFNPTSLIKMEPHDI
Chain of ELF1 (P32519 whole entry): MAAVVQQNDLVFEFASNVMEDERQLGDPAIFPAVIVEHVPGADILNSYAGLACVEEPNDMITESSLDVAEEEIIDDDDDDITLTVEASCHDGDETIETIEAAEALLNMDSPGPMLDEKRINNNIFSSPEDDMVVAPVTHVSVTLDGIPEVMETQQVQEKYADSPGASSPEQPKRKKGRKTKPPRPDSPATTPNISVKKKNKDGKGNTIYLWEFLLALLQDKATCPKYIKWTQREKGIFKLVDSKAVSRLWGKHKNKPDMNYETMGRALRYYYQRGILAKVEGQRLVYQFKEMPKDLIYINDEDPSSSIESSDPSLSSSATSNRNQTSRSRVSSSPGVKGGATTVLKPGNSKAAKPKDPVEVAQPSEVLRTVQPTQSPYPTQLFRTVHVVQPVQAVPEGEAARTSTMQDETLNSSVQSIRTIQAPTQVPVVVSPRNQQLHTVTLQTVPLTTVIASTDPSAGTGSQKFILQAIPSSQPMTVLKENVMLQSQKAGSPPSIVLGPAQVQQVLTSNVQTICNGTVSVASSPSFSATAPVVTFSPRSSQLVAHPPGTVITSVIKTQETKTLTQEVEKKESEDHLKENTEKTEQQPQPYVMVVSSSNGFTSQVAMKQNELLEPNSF
Chain of CRX (O43186 whole entry): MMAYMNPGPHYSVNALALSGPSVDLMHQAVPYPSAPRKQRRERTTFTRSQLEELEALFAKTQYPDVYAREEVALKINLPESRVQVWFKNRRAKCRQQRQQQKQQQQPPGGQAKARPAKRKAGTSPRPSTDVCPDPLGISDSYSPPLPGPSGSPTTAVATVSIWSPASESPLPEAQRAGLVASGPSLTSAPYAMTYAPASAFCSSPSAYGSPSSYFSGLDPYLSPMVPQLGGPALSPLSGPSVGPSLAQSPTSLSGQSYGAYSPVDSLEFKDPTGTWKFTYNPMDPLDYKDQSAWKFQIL
Chain of SPIB (Q01892 whole entry): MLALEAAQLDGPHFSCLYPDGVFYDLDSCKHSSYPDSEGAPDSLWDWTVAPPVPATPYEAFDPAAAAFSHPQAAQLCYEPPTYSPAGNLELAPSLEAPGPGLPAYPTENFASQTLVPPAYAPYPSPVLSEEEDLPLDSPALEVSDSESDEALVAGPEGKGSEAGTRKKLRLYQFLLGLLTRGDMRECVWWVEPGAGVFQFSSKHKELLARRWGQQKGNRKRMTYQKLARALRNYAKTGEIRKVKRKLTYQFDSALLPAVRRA
Chain of ETV1 (P50549 whole entry): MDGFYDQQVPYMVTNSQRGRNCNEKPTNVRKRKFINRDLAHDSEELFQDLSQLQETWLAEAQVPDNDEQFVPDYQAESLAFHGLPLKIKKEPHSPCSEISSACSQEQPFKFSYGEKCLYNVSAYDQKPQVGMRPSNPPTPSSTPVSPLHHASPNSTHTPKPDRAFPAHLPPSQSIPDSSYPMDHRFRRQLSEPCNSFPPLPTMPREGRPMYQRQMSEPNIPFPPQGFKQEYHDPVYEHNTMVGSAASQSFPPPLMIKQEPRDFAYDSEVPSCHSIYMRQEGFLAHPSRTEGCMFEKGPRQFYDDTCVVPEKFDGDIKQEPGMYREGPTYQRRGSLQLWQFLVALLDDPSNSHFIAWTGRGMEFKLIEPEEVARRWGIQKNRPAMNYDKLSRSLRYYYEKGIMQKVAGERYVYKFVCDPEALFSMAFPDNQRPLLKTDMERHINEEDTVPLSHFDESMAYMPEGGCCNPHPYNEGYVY

ATTCTT
binding signal [1]: 1.48 fold enrichment (6-mer frequency, TF over GST control)
binding signal [2]: 1.44 fold enrichment (6-mer frequency, TF over GST control)
binding signal [3]: 1.49 fold enrichment (6-mer frequency, TF over GST control)
binding signal [4]: 1.5 fold enrichment (6-mer frequency, TF over GST control)
binding signal [5]: 1.51 fold enrichment (6-mer frequency, TF over GST control)
binding signal [6]: 1.45 fold enrichment (6-mer frequency, TF over GST control)
binding signal [7]: 1.44 fold enrichment (6-mer frequency, TF over GST control)
binding signal [8]: 1.56 fold enrichment (6-mer frequency, TF over GST control)
binding signal [9]: 1.61 fold enrichment (6-mer frequency, TF over GST control)
binding signal [10]: 1.4 fold enrichment (6-mer frequency, TF over GST control)
binding signal [11]: 1.4 fold enrichment (6-mer frequency, TF over GST control)
binding signal [12]: 1.99 fold enrichment (6-mer frequency, TF over GST control)
binding signal [13]: 1.56 fold enrichment (6-mer frequency, TF over GST control)
binding signal [14]: 1.47 fold enrichment (6-mer frequency, TF over GST control)
binding signal [15]: 1.51 fold enrichment (6-mer frequency, TF over GST control)
binding signal [16]: 1.37 fold enrichment (6-mer frequency, TF over GST control)
binding signal [17]: 1.45 fold enrichment (6-mer frequency, TF over GST control)
binding signal [18]: 1.77 fold enrichment (6-mer frequency, TF over GST control)
binding signal [19]: 1.56 fold enrichment (6-mer frequency, TF over GST control)
